Laboratory results from publication PMC7862700, “An all-to-all approach to the identification of sequence-specific readers for epigenetic DNA modifications on cytosine”.

What was measured:
Assay in all cases: DAPPL (digital affinity profiling via proximity ligation, sequencing); 10 mM Tris-HCl pH 7.5, 50 mM NaCl, 1 mM DTT, 4% glycerol, room temperature, 30 min; GST-TFs on glutathione beads, 16-mer random dsDNA library, 0.1% formaldehyde crosslink after washing; high values mean tight binding
FLI1 = molecular target: T1, FLI1 (Homo sapiens, UniProt Q01543 1-452); settings: protein: recombinant; tags: N-terminal GST; dsDNA, one strand shown
T1 sequence: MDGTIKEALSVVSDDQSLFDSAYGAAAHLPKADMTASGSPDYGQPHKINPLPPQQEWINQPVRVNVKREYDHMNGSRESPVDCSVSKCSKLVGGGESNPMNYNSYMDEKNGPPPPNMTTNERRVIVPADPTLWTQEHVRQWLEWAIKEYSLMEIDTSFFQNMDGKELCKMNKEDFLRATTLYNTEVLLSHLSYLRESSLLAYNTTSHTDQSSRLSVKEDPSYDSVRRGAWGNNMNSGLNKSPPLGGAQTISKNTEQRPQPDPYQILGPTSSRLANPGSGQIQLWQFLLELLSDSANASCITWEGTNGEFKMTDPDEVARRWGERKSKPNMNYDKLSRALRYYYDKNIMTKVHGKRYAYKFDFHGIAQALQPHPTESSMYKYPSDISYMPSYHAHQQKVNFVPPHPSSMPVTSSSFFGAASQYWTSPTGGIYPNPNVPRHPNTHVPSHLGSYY
Method in brief: (§1)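 Each value of binding signal is a hexamer's read frequency for a factor divided by the same hexamer's frequency in the tag-only sample. Barcoded, bead-captured GST fusions of human transcription factors made in yeast were pooled with that sample and incubated with 200 nmole of a random double-stranded 16-mer DNA library in Tris/NaCl/DTT/glycerol buffer at room temperature for 30 min. Washing, 0.1% formaldehyde crosslinking, proximity ligation, PCR and Illumina NextSeq500 sequencing followed.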

ELK1 = molecular target: T2, ELK1 (Homo sapiens, UniProt P19419 1-428); settings: protein: recombinant; tags: N-terminal GST; dsDNA, one strand shown
T2 sequence: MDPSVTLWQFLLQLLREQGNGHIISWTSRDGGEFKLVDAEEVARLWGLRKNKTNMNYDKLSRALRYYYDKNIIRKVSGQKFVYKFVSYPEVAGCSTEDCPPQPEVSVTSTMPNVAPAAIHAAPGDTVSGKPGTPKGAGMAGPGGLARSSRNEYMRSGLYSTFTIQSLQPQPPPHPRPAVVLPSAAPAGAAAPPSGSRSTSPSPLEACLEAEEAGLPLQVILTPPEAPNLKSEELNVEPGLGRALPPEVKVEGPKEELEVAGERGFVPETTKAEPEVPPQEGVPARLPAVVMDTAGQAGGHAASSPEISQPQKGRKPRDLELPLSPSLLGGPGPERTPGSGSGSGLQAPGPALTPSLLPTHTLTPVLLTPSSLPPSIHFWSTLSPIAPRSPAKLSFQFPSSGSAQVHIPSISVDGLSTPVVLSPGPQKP
Method in brief: as §1

GABPA = molecular target: T3, GABPA (Homo sapiens, UniProt Q06546 1-454); settings: protein: recombinant; tags: N-terminal GST; dsDNA, one strand shown
T3 sequence: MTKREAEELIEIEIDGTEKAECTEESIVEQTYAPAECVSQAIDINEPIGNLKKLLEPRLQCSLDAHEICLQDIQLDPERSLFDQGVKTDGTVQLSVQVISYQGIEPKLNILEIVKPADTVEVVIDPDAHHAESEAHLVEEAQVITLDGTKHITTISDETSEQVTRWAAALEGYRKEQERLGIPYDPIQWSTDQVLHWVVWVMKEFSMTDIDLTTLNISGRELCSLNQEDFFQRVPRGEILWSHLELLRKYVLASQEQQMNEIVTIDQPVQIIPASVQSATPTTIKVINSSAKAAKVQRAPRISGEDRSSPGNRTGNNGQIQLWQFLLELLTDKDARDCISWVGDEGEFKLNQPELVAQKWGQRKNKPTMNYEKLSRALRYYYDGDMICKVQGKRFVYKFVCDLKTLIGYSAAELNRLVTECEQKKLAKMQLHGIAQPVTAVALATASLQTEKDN
Method in brief: as §1

ERG = molecular target: T4, ERG (Homo sapiens, UniProt P11308 1-479); settings: protein: recombinant; tags: N-terminal GST; dsDNA, one strand shown
T4 sequence: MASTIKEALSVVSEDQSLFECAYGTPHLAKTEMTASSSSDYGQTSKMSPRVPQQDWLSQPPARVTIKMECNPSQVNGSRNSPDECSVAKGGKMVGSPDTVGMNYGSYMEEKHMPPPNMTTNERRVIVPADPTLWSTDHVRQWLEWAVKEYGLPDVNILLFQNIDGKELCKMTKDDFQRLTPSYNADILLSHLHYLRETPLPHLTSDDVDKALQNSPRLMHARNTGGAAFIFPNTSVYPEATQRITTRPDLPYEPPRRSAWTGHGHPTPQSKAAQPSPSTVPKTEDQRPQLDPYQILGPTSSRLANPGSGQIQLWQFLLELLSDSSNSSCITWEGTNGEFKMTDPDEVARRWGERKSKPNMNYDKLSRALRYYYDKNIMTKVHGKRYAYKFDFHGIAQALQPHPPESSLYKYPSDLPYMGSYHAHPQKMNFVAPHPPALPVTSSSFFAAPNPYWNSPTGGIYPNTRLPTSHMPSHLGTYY
Method in brief: as §1

ELF1 = ELF1 (Homo sapiens, UniProt P32519 1-619); settings: protein: recombinant; tags: N-terminal GST; dsDNA, one strand shown
ELF1, sequence (P32519 whole entry): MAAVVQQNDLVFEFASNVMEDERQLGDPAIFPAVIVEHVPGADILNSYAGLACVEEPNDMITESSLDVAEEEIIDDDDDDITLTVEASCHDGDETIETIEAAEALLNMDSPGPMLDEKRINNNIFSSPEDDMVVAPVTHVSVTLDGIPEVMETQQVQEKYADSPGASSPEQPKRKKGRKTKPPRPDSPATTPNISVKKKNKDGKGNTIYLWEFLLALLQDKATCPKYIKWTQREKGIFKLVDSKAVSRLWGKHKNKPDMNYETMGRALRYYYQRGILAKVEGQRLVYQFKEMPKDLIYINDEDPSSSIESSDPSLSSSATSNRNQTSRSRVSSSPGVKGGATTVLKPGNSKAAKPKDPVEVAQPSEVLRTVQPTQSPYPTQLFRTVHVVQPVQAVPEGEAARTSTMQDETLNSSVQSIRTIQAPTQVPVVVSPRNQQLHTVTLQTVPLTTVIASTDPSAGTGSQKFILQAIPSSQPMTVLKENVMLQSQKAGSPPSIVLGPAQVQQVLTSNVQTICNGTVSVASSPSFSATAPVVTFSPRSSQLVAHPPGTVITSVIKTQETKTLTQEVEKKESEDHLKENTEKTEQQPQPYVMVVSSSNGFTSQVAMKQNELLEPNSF
Method in brief: as §1

EHF = molecular target: T5, EHF (Homo sapiens, UniProt Q9NZC4 1-300); settings: protein: recombinant; tags: N-terminal GST; dsDNA, one strand shown
T5 sequence: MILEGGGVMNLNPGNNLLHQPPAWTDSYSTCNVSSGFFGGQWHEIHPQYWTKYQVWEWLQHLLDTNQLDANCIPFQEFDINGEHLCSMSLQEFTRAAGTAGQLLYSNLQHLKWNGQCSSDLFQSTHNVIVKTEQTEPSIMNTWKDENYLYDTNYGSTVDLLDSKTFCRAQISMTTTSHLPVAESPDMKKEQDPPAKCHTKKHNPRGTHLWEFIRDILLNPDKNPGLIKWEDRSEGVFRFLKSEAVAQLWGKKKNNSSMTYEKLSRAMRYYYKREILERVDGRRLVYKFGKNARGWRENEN
Method in brief: as §1

SPI1 = SPI1 (Homo sapiens, UniProt P17947 1-270); settings: protein: recombinant; tags: N-terminal GST; dsDNA, one strand shown
Method in brief: as §1

SPIB = SPIB (Homo sapiens, UniProt Q01892 1-262); settings: protein: recombinant; tags: N-terminal GST; dsDNA, one strand shown
SPIB, sequence (Q01892 whole entry): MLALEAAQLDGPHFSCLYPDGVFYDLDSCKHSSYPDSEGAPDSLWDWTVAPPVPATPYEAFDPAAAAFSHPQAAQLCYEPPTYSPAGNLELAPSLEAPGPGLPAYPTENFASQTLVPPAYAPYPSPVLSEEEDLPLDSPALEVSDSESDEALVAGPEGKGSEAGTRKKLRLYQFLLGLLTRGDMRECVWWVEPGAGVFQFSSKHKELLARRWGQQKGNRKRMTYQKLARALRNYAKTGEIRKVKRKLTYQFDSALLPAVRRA
Method in brief: as §1

ELK3 = molecular target: T6, ELK3 (Homo sapiens, UniProt P41970 1-407); settings: protein: recombinant; tags: N-terminal GST; dsDNA, one strand shown
T6 sequence: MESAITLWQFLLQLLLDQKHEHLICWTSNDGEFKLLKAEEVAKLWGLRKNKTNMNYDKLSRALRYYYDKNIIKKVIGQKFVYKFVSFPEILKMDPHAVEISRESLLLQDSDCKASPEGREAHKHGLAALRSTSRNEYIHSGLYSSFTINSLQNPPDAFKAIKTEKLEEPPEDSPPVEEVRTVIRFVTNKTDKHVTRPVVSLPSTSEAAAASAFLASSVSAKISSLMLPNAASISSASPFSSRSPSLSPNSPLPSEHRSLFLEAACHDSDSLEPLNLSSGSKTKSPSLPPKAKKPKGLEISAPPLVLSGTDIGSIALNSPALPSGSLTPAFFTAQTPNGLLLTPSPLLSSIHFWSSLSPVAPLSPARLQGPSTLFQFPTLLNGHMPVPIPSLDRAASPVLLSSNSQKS
Method in brief: as §1

FEV = molecular target: T7, FEV (Homo sapiens, UniProt Q99581 1-238); settings: protein: recombinant; tags: N-terminal GST; dsDNA, one strand shown
T7 sequence: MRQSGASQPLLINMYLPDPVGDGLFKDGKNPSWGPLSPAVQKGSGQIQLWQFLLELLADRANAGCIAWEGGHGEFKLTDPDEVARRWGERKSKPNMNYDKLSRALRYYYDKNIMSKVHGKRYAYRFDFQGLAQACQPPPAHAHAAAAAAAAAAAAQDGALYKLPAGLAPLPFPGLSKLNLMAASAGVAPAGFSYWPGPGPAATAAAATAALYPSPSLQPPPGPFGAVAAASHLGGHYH
Method in brief: as §1

ETV5 = ETV5 (Homo sapiens, UniProt P41161 1-510); settings: protein: recombinant; tags: N-terminal GST; dsDNA, one strand shown
ETV5, sequence (P41161 whole entry): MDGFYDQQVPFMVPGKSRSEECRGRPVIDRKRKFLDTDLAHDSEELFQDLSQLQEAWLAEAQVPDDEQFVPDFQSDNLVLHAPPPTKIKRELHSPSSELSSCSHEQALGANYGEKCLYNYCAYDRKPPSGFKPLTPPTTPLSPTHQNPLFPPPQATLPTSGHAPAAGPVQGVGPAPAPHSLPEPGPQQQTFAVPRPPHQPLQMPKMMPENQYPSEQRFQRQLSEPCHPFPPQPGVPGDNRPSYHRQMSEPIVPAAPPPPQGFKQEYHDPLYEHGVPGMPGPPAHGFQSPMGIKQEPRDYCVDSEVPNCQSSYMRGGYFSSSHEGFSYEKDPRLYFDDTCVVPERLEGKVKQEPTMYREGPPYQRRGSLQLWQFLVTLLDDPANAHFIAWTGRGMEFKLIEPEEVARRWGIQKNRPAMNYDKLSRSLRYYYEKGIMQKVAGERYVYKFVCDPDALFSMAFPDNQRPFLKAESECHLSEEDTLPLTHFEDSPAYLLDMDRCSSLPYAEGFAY
Method in brief: as §1

HSF1 = HSF1 (Homo sapiens, UniProt Q00613 1-529); settings: protein: recombinant; tags: N-terminal GST; chain copies: 3; dsDNA, one strand shown
HSF1, sequence (Q00613 whole entry): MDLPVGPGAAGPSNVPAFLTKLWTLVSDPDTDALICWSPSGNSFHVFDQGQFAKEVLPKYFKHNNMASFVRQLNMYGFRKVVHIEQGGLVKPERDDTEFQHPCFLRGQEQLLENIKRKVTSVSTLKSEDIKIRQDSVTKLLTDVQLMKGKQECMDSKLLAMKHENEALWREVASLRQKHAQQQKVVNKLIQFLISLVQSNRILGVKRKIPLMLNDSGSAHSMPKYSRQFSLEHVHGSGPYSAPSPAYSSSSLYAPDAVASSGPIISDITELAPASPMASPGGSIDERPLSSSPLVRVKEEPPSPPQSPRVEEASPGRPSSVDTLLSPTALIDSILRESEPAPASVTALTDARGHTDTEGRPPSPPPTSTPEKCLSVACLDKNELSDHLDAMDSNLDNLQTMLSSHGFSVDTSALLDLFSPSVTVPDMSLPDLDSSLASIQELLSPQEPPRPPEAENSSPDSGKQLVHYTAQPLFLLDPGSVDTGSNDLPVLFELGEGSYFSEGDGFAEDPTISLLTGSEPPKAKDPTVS
Method in brief: as §1

SPIC = molecular target: T8, SPIC (Homo sapiens, UniProt Q8N5J4 1-248); settings: protein: recombinant; tags: N-terminal GST; dsDNA, one strand shown
T8 sequence: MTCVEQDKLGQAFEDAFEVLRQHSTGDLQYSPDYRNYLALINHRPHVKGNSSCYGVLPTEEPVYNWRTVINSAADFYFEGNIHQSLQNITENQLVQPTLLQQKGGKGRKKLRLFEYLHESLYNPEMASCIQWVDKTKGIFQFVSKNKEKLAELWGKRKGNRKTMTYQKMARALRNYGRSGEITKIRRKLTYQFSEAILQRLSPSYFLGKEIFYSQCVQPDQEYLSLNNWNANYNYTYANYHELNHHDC
Method in brief: as §1

ELF4 = ELF4 (Homo sapiens, UniProt Q99607 1-663); settings: protein: recombinant; tags: N-terminal GST; dsDNA, one strand shown
ELF4, sequence (Q99607 whole entry): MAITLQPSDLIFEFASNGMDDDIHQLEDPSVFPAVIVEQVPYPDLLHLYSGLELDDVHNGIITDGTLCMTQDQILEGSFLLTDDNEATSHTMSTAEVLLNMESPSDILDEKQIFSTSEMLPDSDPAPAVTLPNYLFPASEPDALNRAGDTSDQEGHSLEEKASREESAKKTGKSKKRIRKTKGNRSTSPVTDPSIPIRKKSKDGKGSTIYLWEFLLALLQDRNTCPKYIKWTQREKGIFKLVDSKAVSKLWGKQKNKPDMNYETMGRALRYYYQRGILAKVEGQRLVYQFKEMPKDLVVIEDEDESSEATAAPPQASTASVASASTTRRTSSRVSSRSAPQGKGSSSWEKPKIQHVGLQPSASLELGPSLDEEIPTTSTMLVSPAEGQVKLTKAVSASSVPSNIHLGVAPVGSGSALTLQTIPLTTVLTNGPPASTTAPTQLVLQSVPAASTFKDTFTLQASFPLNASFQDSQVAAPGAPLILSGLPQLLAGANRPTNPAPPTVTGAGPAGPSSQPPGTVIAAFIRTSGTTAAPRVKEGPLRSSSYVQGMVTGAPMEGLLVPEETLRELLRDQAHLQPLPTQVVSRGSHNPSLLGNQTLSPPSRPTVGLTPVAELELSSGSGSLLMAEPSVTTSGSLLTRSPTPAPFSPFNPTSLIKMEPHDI
Method in brief: as §1

ELK4 = molecular target: T9, ELK4 (Homo sapiens, UniProt P28324-2 1-405); settings: protein: recombinant; tags: N-terminal GST; dsDNA, one strand shown
T9 sequence: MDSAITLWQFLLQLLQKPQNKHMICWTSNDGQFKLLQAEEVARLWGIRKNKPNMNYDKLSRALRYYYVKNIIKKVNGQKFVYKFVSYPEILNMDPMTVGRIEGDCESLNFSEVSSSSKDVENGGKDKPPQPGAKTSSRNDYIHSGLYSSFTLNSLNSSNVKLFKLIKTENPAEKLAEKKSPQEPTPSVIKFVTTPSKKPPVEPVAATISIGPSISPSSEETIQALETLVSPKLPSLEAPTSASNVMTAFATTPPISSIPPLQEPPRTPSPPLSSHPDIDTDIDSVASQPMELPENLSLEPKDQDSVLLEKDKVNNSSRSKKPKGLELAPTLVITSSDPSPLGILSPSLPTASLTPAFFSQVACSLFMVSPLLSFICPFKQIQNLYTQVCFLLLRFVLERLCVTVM
Method in brief: as §1

ETV2 = molecular target: T10, ETV2 (Homo sapiens, UniProt O00321 1-342); settings: protein: recombinant; tags: N-terminal GST; dsDNA, one strand shown
T10 sequence: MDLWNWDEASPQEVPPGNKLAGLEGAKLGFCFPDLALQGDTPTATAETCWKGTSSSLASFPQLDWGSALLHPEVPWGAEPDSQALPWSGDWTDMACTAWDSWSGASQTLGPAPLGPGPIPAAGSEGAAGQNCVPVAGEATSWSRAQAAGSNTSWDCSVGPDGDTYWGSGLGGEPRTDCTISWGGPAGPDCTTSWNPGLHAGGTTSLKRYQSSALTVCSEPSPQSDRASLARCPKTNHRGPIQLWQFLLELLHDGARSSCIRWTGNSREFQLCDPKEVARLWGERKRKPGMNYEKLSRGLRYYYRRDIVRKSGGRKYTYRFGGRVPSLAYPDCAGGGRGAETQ
Method in brief: as §1

ELF3 = molecular target: T11, ELF3 (Homo sapiens, UniProt P78545 1-371); settings: protein: recombinant; tags: N-terminal GST; dsDNA, one strand shown
T11 sequence: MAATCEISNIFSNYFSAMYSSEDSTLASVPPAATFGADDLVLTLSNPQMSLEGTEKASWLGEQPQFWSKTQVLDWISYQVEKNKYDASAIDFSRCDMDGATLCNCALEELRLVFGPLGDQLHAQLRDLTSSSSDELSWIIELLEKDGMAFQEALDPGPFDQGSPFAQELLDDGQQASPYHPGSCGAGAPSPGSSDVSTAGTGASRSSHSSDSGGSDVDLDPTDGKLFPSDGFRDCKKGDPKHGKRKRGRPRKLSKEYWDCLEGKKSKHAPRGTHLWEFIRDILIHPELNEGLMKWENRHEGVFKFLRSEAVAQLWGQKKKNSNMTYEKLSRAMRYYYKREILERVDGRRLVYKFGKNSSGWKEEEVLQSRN
Method in brief: as §1

CRX = CRX (Homo sapiens, UniProt O43186 1-299); settings: protein: recombinant; tags: N-terminal GST; dsDNA, one strand shown
CRX, sequence (O43186 whole entry): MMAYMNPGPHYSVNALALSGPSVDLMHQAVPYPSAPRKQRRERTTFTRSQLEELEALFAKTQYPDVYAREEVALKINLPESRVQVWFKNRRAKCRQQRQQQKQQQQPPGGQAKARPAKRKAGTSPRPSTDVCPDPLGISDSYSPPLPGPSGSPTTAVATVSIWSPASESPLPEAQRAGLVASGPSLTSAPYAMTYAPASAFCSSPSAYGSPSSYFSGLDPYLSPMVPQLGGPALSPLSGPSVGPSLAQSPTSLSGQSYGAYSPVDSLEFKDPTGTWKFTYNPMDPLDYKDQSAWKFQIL
Method in brief: as §1

ETV1 = ETV1 (Homo sapiens, UniProt P50549 1-477); settings: protein: recombinant; tags: N-terminal GST; dsDNA, one strand shown
ETV1, sequence (P50549 whole entry): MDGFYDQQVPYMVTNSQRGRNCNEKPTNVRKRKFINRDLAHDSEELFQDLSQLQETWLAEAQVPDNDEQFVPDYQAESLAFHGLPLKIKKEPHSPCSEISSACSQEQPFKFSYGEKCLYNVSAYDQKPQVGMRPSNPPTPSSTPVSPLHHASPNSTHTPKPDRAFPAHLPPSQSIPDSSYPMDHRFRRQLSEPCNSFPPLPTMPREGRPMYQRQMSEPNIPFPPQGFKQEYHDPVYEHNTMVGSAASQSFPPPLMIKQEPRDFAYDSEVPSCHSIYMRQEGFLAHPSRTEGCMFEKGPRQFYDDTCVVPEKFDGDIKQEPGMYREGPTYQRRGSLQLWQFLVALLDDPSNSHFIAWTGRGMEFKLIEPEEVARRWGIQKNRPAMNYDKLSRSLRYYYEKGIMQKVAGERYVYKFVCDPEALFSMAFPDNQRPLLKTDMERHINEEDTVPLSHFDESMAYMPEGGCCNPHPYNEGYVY
Method in brief: as §1

CATCTC
binding signal (FLI1): 1.42 fold enrichment (6-mer frequency, TF over GST control)
binding signal (ELK1): 1.3 fold enrichment (6-mer frequency, TF over GST control)
binding signal (GABPA): 1.34 fold enrichment (6-mer frequency, TF over GST control)
binding signal (ERG): 1.24 fold enrichment (6-mer frequency, TF over GST control)
binding signal (ELF1): 1.37 fold enrichment (6-mer frequency, TF over GST control)
binding signal (EHF): 1.31 fold enrichment (6-mer frequency, TF over GST control)
binding signal (SPI1): 1.36 fold enrichment (6-mer frequency, TF over GST control)
binding signal (SPIB): 1.26 fold enrichment (6-mer frequency, TF over GST control)
binding signal (ELK3): 1.22 fold enrichment (6-mer frequency, TF over GST control)
binding signal (FEV): 1.2 fold enrichment (6-mer frequency, TF over GST control)
binding signal (ETV5): 1.29 fold enrichment (6-mer frequency, TF over GST control)
binding signal (HSF1): 1.26 fold enrichment (6-mer frequency, TF over GST control)
binding signal (SPIC): 1.46 fold enrichment (6-mer frequency, TF over GST control)
binding signal (ELF4): 1.26 fold enrichment (6-mer frequency, TF over GST control)
binding signal (ELK4): 1.42 fold enrichment (6-mer frequency, TF over GST control)
binding signal (ETV2): 1.4 fold enrichment (6-mer frequency, TF over GST control)
binding signal (ELF3): 1.23 fold enrichment (6-mer frequency, TF over GST control)
binding signal (CRX): 1.16 fold enrichment (6-mer frequency, TF over GST control)
binding signal (ETV1): 1.26 fold enrichment (6-mer frequency, TF over GST control)
